# Hits are enriched below; roughly 19% of the tested compounds scored in any of these assays.
# DT40 TDP1 CPT: growth inhibition of DT40 Tdp1-/-;hTDP1 cells with camptothecin (screen for TDP1 inhibitors) | chicken DT40 Tdp1-/-;hTDP1 cells + 20 nM CPT, ATP luminescence, 48 h | actives 12% (n = 420,000) | Potency, µM (series often up to 46.2 µM), inactives show top-dose activity change, negative = growth inhibition, usual class: inhibitors; note: potency is the fitted concentration of half-maximal effect; nearly all actives have a fitted effect of over 55% in size
#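 Chicken DT40 Tdp1-/- cells stably complemented with human TDP1 were seeded at 400 cells/well in medium containing 20 nM camptothecin, exposed to pin-transferred compounds, and grown at 37 °C for at least 48 hr. Viability was read as ATP luminescence.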
# HT1080NT lethal: kills 2HG-producing HT-1080-NT fibrosarcoma cells; HT-1080-NT fibrosarcoma viability, CellTiter-Glo ATP luminescence, 48 h; Potency, µM (titrated, usually from 46.1 µM), without a hit: at the top dose activity, negative = less viability, hits mostly cytotoxic; actives 1.6% (n = 360,000); AID 686970;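 note: NT is the 2HG producing partner of a matched IDH1 knockdown line; potency is the fitted concentration of half-maximal effect; 0% = DMSO-treated cells and -100% = media-only wells without cells; nearly all actives have a fitted effect of over 55% in size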
#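 HT-1080-NT; 750 cells/well; 5% FBS RPMI; 48 h compound, 37 degrees C; CellTiter-Glo luminescence; curve fitting and curve-class assignment.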
# IL-1B inflam inh: blocks inflammasome-driven IL-1 beta release. THP-1 LPS/ATP IL-1B secretion, AlphaLISA, 16 h; active compounds read low. activity change, % at 57.5 µM. actives 4.7% (n = 360,000); in the data active = activity change below about -50%; inconclusive = mostly about -30% to -49%
#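 THP-1 cells pretreated 1 hr with compounds (up to 57.5 uM final), then stimulated with LPS (250 ng/mL final) plus ATP (1.25 mM final); secreted IL-1B measured by AlphaLISA after 16 hr, decreased signal indicating inhibition.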
# HT1080 IDH1KD tx: kills HT-1080 cells with IDH1 knockdown | HT-1080 IDH1 knockdown viability, ATP luminescence, 48 h | Potency, µM (doses to about 46.1 µM), for inactives: at the top dose activity, negative = toxicity, usual class: cytotoxic | actives 2% (n = 360,000);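 note: potency is the fitted concentration of half-maximal effect; 0% = DMSO wells and -100% = cell-free medium wells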
#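 IDH1KD HT-1080 cells, 750/well, RPMI + 5% FBS; compound pinned after 2 h settling; 48 h, 37 °C; CellTiter-Glo luminescence; % activity normalised to DMSO and no-cell wells; curves fitted, classed by r2 and efficacy.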
# DT40 TDP1 no CPT: qHTS for Inhibitors of human tyrosyl-DNA phosphodiesterase 1 (TDP1): qHTS in cells in absence of CPT; DT40 Tdp1-/- hTDP1 cells, no CPT, ATP luminescence, 48 h; Potency, µM (series often up to 46.2 µM), without a hit: at the highest dose activity change, negative = growth inhibition, hits mostly inhibitors; actives 15% (n = 420,000); note: potency is the fitted concentration of half-maximal effect; nearly all actives have a fitted effect of over 55% in size
#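 Growth of hTDP1-complemented DT40 Tdp1-knockout cells is measured by ATP luminescence after at least 48 hr compound exposure at 37 °C, with DMSO substituting for the 20 nM CPT used in the parallel screen.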
# Numbers without * were called inactive; ? = inconclusive; nt = no result given; [ ] = dose if it differs, or a comment. Unless noted, calls come from the whole dose curve; as a rule, active = well fitted curve in the direction sought with a large enough effect; inconclusive = small, poorly fitted or top-dose-only effect, or another doubt; inactive = no such curve, though single readings can be large; an effect the other way counts as inactive or inconclusive. Unless noted, % is set by controls: 0 for no effect and ±100 for the full control effect.
SMILES,DT40 TDP1 CPT,HT1080NT lethal,IL-1B inflam inh,HT1080 IDH1KD tx,DT40 TDP1 no CPT
COc1ccc(CNC(=O)c2ccc3[nH]c(C)c(C)c3c2)c(OC)c1,-9.2%,nt,nt,nt,?
CCC(C)n1c(SCc2c(F)cccc2Cl)nc2ccsc2c1=O (centres undefined),4.11µM*,nt,nt,nt,5.8µM*
CC(C)C[C@@H](CN1CCC[C@H]1CN1C(=O)C(=O)NC[C@@H]1Cc1ccc(O)cc1)N1C[C@H](Cc2ccccc2)N(CC2CCCCCC2)C(=O)C1=O,?,?,-90.6*,?,?
CCC(COC)NC(=O)c1cnn(-c2ncc3c(n2)-c2ccccc2CCC3)c1C (centres undefined),-23.7%,nt,nt,nt,-25.8%
Cc1ccc(NC(=S)NC(NC(=O)c2ccccc2C)C(Cl)(Cl)Cl)c(C)c1 (centres undefined),?,?,-25.5,?,?
CCOc1ccc(/C=C2\SC(=S)N(CC(=O)NCCCN3CCOCC3)C2=O)cc1,3.6%,-17.9%,-13.4,-0.2%,-3.2%
Nc1ccc(/C=C/C(=O)c2cccs2)cc1,7.8%,-26.2%,-108.7*,-19.3%,?
O=C(/C=C/c1ccc(OCCCF)cc1)NCc1ccc(Cl)cc1,-23.6%,17.3%,-11.0,13.4%,-27.3%
OCC[C@H]1C[C@H](O)[C@@H](O)[C@]2(CCc3ccccc3CO2)O1,4.9%,9.7%,34.9,0.9%,-1.0%
COc1ccc(C2NS(=O)(=O)N=C2N)cc1 (centres undefined),?,-1.5%,-0.2,0.7%,23.1µM*
COc1ccc(C=C2OC(=O)C(C(C)=O)=C2O)cc1,?,-3.8%,-9.7,-8.8%,16.4µM*
CCOc1ccc(-c2cn3c(n2)sc2cc(C(=O)NCCc4ccc(OC)cc4OC)ccc23)cc1,-20.9%,nt,nt,nt,?
O=C(C(=O)N1CCN(C(=O)OCc2ccccc2)CC1)c1cccs1,7.1%,23.1%,-16.6,12.8%,?
COc1cccc(CCNC(=O)c2cc(COc3ccc(C)c(C)c3)on2)c1OC,?,2.3%,-23.1,-1.3%,14.6µM*
S=c1nc(NCCc2ccccc2Cl)c2ccccc2[nH]1,-27.7%,?,-5.7,?,25.9µM*
CC(C)OP(=O)(c1ccc(N(C)C)cc1)C(O)c1c(Cl)cccc1Cl (centres undefined),-24.6%,-0.4%,-24.1,-1.2%,-17.5%
COC(=O)C1=C(C(=O)OC)[C@]2([C@@H]3C/C=C\CN[C@@H](Cc4ccccc4)C(=O)N3Cc3ccccc3)C=C[C@H]1O2,25.1µM*,nt,nt,nt,?
Cc1c(Cl)cccc1NC(=O)CN1CCN(CCO)CC1,-6.4%,10.1%,-4.6,5.8%,3.1%
C/C(=N\NC(=O)CSc1nnc(C)s1)c1ccc(Cl)cc1,3.3%,5.0%,-7.8,12.8%,0.5%
O=C(N/N=C/c1ccc(Br)s1)c1cccs1,16.4µM*,-14.8%,10.2,-5.2%,20.6µM*
CCc1cccc(NC(=O)C2CCCN(S(=O)(=O)c3cccnc3)C2)c1 (centres undefined),?,-1.0%,8.1,-4.2%,14.6µM*
Cc1ccc(C(=O)c2c3ccc([N+](=O)[O-])cc3[n+]([O-])n2CCC(N)=O)cc1,5.8µM*,-7.8%,1.0,-17.0%,14.6µM*
CC(C)Oc1ccc(CNC(=O)C2CCN(c3nc4ccccc4nc3C(F)(F)F)CC2)cc1,4.11µM*,nt,nt,nt,5.8µM*
Nc1cccc2cc(-c3ccccc3)oc12,-2.5%,-2.9%,-5.7,3.0%,0.2%
Cc1c(NC(=O)C(C)OC(=O)CCOc2ccccc2)c(=O)n(-c2ccccc2)n1C (centres undefined),-4.8%,2.8%,6.8,4.2%,2.7%
COc1ccccc1N1CCN(C(=O)c2nc(SC)ncc2Cl)CC1,1.03µM*,nt,nt,nt,1.03µM*
CCN(CC)c1nc(N)c2c(N)nc(OC)cc2c1C#N,14.6µM*,3.8%,-1.9,-0.4%,23.1µM*
